Hits are enriched below; roughly 1.4% of the tested compounds scored in any of these assays.
ERK EGF block – blocks ERK signaling stimulated by EGF. Potency, µM (titrated, usually from 11.5 µM), inactives show top-dose activity change, negative = inhibition, hits mostly inhibitors. HEK293-V1b, EGF-stimulated phospho-ERK AlphaScreen. 0.41% of 130,000 active;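 note: plate controls were stimulated vehicle wells for no effect and unstimulated vehicle basal for full effect; nearly all actives have a fitted effect of over 55% in size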
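In this qHTS, HEK293 cells with stable type-1 vasopressin (V1b) receptor were exposed to compound at 37C for 30 min, stimulated 5 min with EGF at 25 nM, lysed, and probed for phospho-ERK by AlphaScreen.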
HTT cytoprotect – cytoprotection in Huntington HTT-Q103 PC12 cell model; PC12 HTT-Q103 induced, cytoprotection, ATP luminescence, 40 h; Potency, µM (doses to about 56.4 µM), inactives show cytoprotection (ATP increase), usual class: activators; 0.14% of 230,000 active; note: % of control where 0% means no effect; nearly all actives have a fitted effect of over 45% in size
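Huntington model: PC12 line, ecdysone-inducible HTTQ103 exon1–GFP, tebufenozide 100 nM. Test articles in a dose series. Endpoint luminescence from cellular ATP.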
HttQ103 aggreg – inhibitors of mutant huntingtin aggregate formation in PC12 cells; 1.1% of 220,000 active; PC12 HttQ103-GFP aggregates, Acumen cytometry, 40 h; AID 1688; Potency, µM (doses to about 46.1 µM), without a hit: at the top dose activity change, negative = inhibition, hits mostly inhibitors; note: % is set by controls: 0 for no effect and ±100 for the full control effect; nearly all actives have a fitted effect of over 60% in size
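Aggregate formation scored by laser-scanning cytometer (488 excitation, 500–530 emission) in lysed PC12 cells expressing Q103-GFP after 100 nM tebufenozide induction; library tested in dose series, with ATPLite reagent added in the multiplex.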
An asterisk follows results filed as active; ? = inconclusive; . = not tested or not shown; ! = a repeat was not active; [ ] = remark or other dose. Calls come from the whole dose curve; as a rule, active = well fitted curve in the direction sought with a large enough effect; inconclusive = small, poorly fitted or top-dose-only effect, or another doubt; inactive = no such curve, though single readings can be large; an effect the other way counts as inactive or inconclusive. Potency is the fitted concentration of half-maximal effect.

SMILES | ERK EGF block | HTT cytoprotect | HttQ103 aggreg
COc1ccc(/C=N/Nc2snc(SC)c2C#N)cc1OC | . | -24% | -7%
O=S(=O)(Nc1ncnc2sc3c(c12)CCC3)c1cc(F)ccc1F | -12%[57.5 µM] | 18%[10 µM] | 7%[9.22 µM]
CCOc1ccc(C(=O)NCCc2ccc3c(c2)OCCO3)cc1 | 1% | . | 5µM*
C[C@H](Cn1cnc2c(N)ncnc21)OCP(=O)(O)O | . | -1% | -2%
O=C1[C@H]2[C@H]3[C@H](O)[C@H](O)C/C(=N/OCc4ccccc4)[C@@H]3CC[C@@H]2C(=O)N1C1CCCCC1 | . | -6%[10 µM] | .
N#Cc1nc(Cc2ccccc2)oc1NCc1cccnc1 | 9% | -17%[0.074 µM] | -8%
Cc1ccc(-c2nc(NC(=O)CSc3nnc(C)s3)ns2)cc1 | . | 0% | ?
COC(=O)[C@@]1(Cc2ccc(OC)cc2)[C@H]2c3cc(C(=O)N(C)C)n(Cc4ccsc4Br)c3C[C@H]2CN1C(=O)c1ccccc1 | 7% | -48% | .
FC(F)(F)c1cnc(/C=C/Nc2ccccc2Cl)c(Cl)c1 | . | -13% | -10%
O=C(Nc1ccc(N2CCOCC2)c(Cl)c1)c1ccc(Cl)cc1 | ? | -111% | ?
CS(=O)(=O)N(CC(=O)Nc1ccc(CC#N)cc1)c1ccc(C23CC4CC(CC(C4)C2)C3)cc1 | . | 41%[10 µM] | 22µM*
Cn1c2c(c(=O)n(C)c1=O)C(C(F)(F)F)(C(F)(F)F)N=C(c1ccc(Cl)cc1)N2 | . | -65% | 1.3µM*
CC(C)(C)c1onc(OCP(=O)(O)O)c1C[C@@H](N)C(=O)O | . | -5%[1.9 µM] | .
O=C1C=CC(=O)N1CCCCCCN1C(=O)C=CC1=O | ? | -88%[10 µM] | 5µM*
CC(NC(=O)c1cc(-c2ccc(O)cc2)on1)c1ccccc1 (configuration not stated) | . | -20% | .
O=C(CCC(=O)N/N=C/c1ccccc1O)NCc1ccccc1 | 19% | 4%[10 µM] | 10µM*
C[C@@H](Cc1ccccc1)Nc1ncnc2c1ncn2[C@@H]1O[C@H](CO)[C@@H](O)[C@H]1O | . | -7% | .
Cc1nnsc1NC(=O)OCc1ccc(Cl)cc1Cl | . | -65% | ?
O=C(CCN1CCN(c2ccccc2)CC1)N/N=C/c1ccccc1O | -32% | -131% | 13µM*
O=C1[C@H]2[C@H]3[C@H](O)[C@H](O)C/C(=N/OC[C@@H](O)COCc4ccco4)[C@H]3CC[C@@H]2C(=O)N1Cc1ccc2c(c1)OCO2 | . | 3%[10 µM] | .
N#Cc1c(NC(=O)CCC(=O)O)ccc2ccccc12 | . | 0%[10 µM] | .
CCN(CC)c1ccc(/C=N/N2CCN(Cc3ccccc3)CC2)cc1 | 28µM* | -97% | 3%
COc1cc2ncnc(Nc3cccc(Br)c3)c2cc1OC | 0.1µM* | -21%[1.9 µM] | .
O=C(Nc1ccc(Oc2cccnc2)cc1)c1ccccc1F | . | -14% | -21%
Cc1ccc(O)c(C(=O)c2cc(C#N)c3nc4ccccc4n3c2)c1 | 32µM* | -38% | -9%
SMILES | ERK EGF block | HTT cytoprotect | HttQ103 aggreg
CC(=O)O[C@H]1C[C@H]2CC[C@@H]3[C@@H](CC[C@]4(C)[C@H](OC(C)=O)[C@H]([N+]5(C)CCCCC5)C[C@@H]34)[C@]2(C)C[C@H]1[N+]1(C)CCCCC1 | -1%[25.7 µM] | -2%[40.3 µM] | .
COc1ccc(-c2cccc(C3CC=CC4C3C(=O)N(Cc3ccccc3)C4c3ccc(C(F)(F)F)cc3)c2)cc1 (configuration not stated) | -1%[57.5 µM] | -45%[10 µM] | 1µM*
CNC(CC(=O)O)C(=O)O (configuration not stated) | 16% | -16% | .
C[C@H](O/N=C1/[C@H]2O[C@@H]2[C@@H](O)[C@H]2[C@H]1CCn1c(=O)n(-c3ccccc3)c(=O)n12)c1cn([C@H]2COC[C@H]2O)nn1 | . | 3%[10 µM] | .
Cc1cc(C(=O)CSc2nnc(-c3ccco3)o2)c(C)n1-c1ccc2c(c1)OCCO2 | . | 10%[10 µM] | 8.9µM*
O=C(Nc1cc(S(=O)(=O)N2CCCCC2)ccc1Cl)c1ccccc1NS(=O)(=O)c1ccc(F)cc1 | 1% | -67%[10 µM] | 3.2µM*
CCNc1ncc2nc(-c3ccc(OC)cc3)c(=O)n(C)c2n1 | . | -123% | .
Cc1ccccc1/C=N/NC(=O)Cn1cnc([N+](=O)[O-])n1 | . | -13%[10 µM] | 19%
CC1(C)Cc2c(sc3c2c(=N)n(Cc2ccco2)c(=O)n3Cc2ccc(Cl)cc2)CO1 | . | -24% | 18µM*
Nc1nc2c(ncn2[C@@H]2C=C[C@@H](CO)C2)c(=O)[nH]1 | . | -23%[10 µM] | .
CON(C)C(=O)c1nnc2c(n1)[nH]c1ccccc12 | . | -13%[10 µM] | .
CCN(CC)S(=O)(=O)c1cccc(C(=O)N/N=C(\C)c2ccc(O)cc2O)c1 | ? | -105% | 4µM*
CCOC(=O)c1sc2nc(NC(=O)C3CC3)sc2c1C | . | -10% | 9%
CC(=O)NC1(c2ccc(F)cc2)CCN(C(=O)Nc2ccc(F)cc2F)CC1 | . | -97%[10 µM] | 3.2µM*
Cc1cccc(Nc2ncnc3nc[nH]c23)c1 | 28µM* | -18%[10 µM] | 13µM*
Clc1ccccc1C(c1ccccc1)(c1ccccc1)n1ccnc1 | 22µM*! | -55% | ?
Cc1ccc(C)c(Nc2ncnc3nc[nH]c23)c1 | . | -18% | -7%
O=C(O)c1ccc(/C=C2\SC(=Nc3ccccc3)N(c3ccccc3)C2=O)cc1 | 9% | 13µM* | -31%
Cc1c(C(=O)N/N=C/C(C)C)[nH]c2ccc([N+](=O)[O-])cc12 | -7% | 0%[1.9 µM] | 7.1µM*
Cc1cc(-c2ccc(N=Nc3ccc4c(S(=O)(=O)O)cc(S(=O)(=O)O)c(N)c4c3O)c(C)c2)ccc1N=Nc1ccc2c(S(=O)(=O)O)cc(S(=O)(=O)O)c(N)c2c1O | 2% | 26% | -8%
CC(=O)Nc1ccc(NC(=O)CN(c2ccc(C34CC5CC(CC(C5)C3)C4)cc2)S(C)(=O)=O)cc1 | . | -20% | 4%
COC(=O)[C@H]1O[C@@H](c2cc(OC)c(C)c(OC)c2OCc2ccccc2)[C@H](C)[C@H]2O[C@@]12C | 3% | -61% | .
O=C(c1ccc2c(c1)C(=O)N(CCCO)C2=O)c1ccc2c(c1)C(=O)N(CCCO)C2=O | . | -1% | -14%
Cc1ccccc1N1CCN(S(=O)(=O)c2ccc3oc(=O)ccc3c2)CC1 | . | 2%[10 µM] | 10µM*
COc1ccc2[nH]cc(CCNc3nc(-c4ccc(N(C)C)cc4)nc4ccccc34)c2c1 | . | -83% | .
SMILES | ERK EGF block | HTT cytoprotect | HttQ103 aggreg
COc1ccc(NC(=O)N2CC3(CCNCC3)C2)cc1 | -9% | -14% | .
CN1CCN(C(=O)c2ccc(CS(=O)(=O)c3c(Cl)cccc3Cl)o2)CC1 | -4% | 9%[10 µM] | 9%
Cc1ccc(O)c(C(=O)c2cc(C#N)c(=O)n(Cc3ccccc3)c2)c1 | 0% | -16% | 19%
COc1ccc(/C=C2\SC(=O)N(CC(=O)NNC(=O)c3ccccc3O)C2=O)cc1OC | 13µM* | -28%[10 µM] | -10%
CCN1/C(=C/c2ccc3cccc(C)c3[n+]2CC)Sc2ccccc21 | . | -157% | 1.1µM*
COC(=O)[C@@]1(Cc2ccc(OC)cc2)[C@@H]2[C@@H](CC(=O)[C@H]2CC(=O)C(=O)N(C)C)CN1C(=O)c1ccccc1 | -2% | ? | ?
CC(C)C[C@H](NC(=O)[C@@H](Cc1c[nH]c2ccccc12)NC(=O)[C@@H](Cc1ccc(O)cc1)NC(=O)[C@@H](CO)NC(=O)[C@@H](Cc1c[nH]c2ccccc12)NC(=O)C(Cc1cnc[nH]1)NC(=O)C1CCC(=O)N1)C(=O)N[C@@H](CCCN=C(N)N)C(=O)N1CCC[C@@H]1C(=O)NCC(N)=O (some centres not stated) | . | -7% | 3%
Cc1ccccc1-c1ccc2ncnc(N3CCOCC3)c2c1 | . | -15% | .
Cc1ccc(Oc2nc3c(c(=O)n(C)c(=O)n3C)n2C)cc1C | 0% | -37% | ?
CC(CC=O)CCCC(C)(C)O (configuration not stated) | . | 0% | -4%
CC(C)[C@@H](CC(=O)N[C@@H]1CCCC[C@H]1C(=O)N[C@H](CC(=O)N[C@@H](CCC(=O)O)CC(=O)O)Cc1ccccc1)NC(=O)C[C@H](Cc1ccccc1)NC(=O)[C@@H]1CNCC[C@H]1N | 4% | -11%[1.9 µM] | .
CCCCC/C=C\C[C@@H](O)/C=C/C=C\C/C=C\CCCC(=O)O | 2% | -42% | .
Clc1cccc(Cl)c1CNC1CCCC1 | . | -8% | 0.11µM*
CCN1C(=O)[C@@H]2[C@H]3C(=CC[C@@H]2C1=O)C1(OCCCO1)[C@H]1O[C@@H]1[C@H]3O | . | -10%[10 µM] | .
Cc1cccc2[nH]c3c(N4CCC5(CC4)OCCO5)ncnc3c12 | . | -55% | 22µM*
